According to PubChem BioAssay AID624330 (Southern Research Specialized Biocontainment Screening …, 2012):
Out of some 340,000 compounds screened, about 2,100 (0.62%) were called active.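 How the source made its calls: active means first-screen hits whose inhibition reached a set limit at any dose in the follow-up dose series; inconclusive means inhibition above the set first-screen limit but never retested; inactive means the rest.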 A selection follows. Measured potencies and affinities stand elsewhere.

target: Rac GTPase-activating protein 1 (Homo sapiens) (UniProt Q9H0H5); assay: MgcRacGAP GTPase-activating activity inhibitors, confirmation, biochemical, ADP Hunter fluorescence, primary and confirmatory (AID 624330); settings: MgcRacGAP-stimulated Rac1 GTP hydrolysis, at 30 µM, active compounds read high, GST-tagged Rac1 F28L mutant substrate;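 further: fluorescence reports GDP produced by GAP-driven GTP hydrolysis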
Sequence (Q9H0H5 whole entry, looked up): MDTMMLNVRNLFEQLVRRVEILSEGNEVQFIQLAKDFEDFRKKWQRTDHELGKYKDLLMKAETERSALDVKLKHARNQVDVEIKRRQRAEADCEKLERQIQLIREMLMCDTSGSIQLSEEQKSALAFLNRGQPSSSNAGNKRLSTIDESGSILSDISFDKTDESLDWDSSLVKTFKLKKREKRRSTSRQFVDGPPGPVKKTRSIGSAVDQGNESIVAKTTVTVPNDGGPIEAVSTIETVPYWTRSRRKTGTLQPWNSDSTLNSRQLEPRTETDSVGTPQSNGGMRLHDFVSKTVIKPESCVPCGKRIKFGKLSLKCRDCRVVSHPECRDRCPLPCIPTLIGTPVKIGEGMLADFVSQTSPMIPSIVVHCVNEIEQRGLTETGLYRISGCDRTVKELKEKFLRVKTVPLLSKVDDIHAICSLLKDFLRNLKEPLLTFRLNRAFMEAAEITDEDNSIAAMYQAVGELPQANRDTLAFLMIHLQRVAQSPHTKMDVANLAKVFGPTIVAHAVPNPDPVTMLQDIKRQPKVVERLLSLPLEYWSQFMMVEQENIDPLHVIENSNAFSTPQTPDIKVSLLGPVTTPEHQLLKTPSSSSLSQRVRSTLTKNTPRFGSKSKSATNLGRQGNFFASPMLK

inhibition, inactive:
O=C(Nc1ccccc1Cl)C1CCN(S(=O)(=O)c2cccc3nonc23)CC1 -1.65%
CCN(CC)c1ccc(CNc2ccc3c(c2)ncn3C(C)(C)C)cc1 6.25%
CCOc1cc(/C=N/Nc2nncc(-c3ccccc3)n2)ccc1O 13.6%
CCOc1cc(/C=N/Nc2cc(C)nc(-n3nc(C)cc3C)n2)ccc1O 11.4%
CCOc1ccc(/C=N/Nc2nc(=O)[nH]nc2C)cc1OC 7.43%
CCOc1cc(/C=N\Nc2nc(-c3ccc(C)cc3)c(NC(C)=O)s2)ccc1O 8.08%
C[C@H](CO)N1C[C@H](C)[C@@H](CN(C)C(=O)Nc2ccc(C(F)(F)F)cc2)Oc2ccc(NS(=O)(=O)c3cccs3)cc2C1=O 6.16%
CC(C)NC(=O)CCCc1cn(C)c2ccccc12 3.62%
COCCNC(=O)c1onc(CSc2ccccc2)c1C(=O)O 7.12%
COc1ccc(/C=C/C(=O)OCC(=O)NCc2ccccc2)cc1OC -1.57%
COc1cc(/C=C/C(=O)OCC(=O)NCc2ccccc2OC)ccc1O -4.08%
COc1cc(/C=C/C(=O)O)ccc1O 22.1%
COC(=O)c1ccc(CNC(=O)COC(=O)/C=C/c2ccc(OC)c(OC)c2)cc1 1.48%
CC(C)CN(C(=O)COC(=O)/C=C/c1ccc(Cl)c(Cl)c1)c1c(N)n(Cc2ccccc2)c(=O)[nH]c1=O 10.7%
COC(=O)c1ccc(CNC(=O)COC(=O)/C=C/c2cc(OC)c(OC)c(OC)c2)cc1 -11.7%
CCN(C(=O)COC(=O)/C=C/c1ccc(OC)c(OC)c1)c1c(N)n(Cc2ccccc2)c(=O)[nH]c1=O 4.28%
COc1cc(/C=C/C(=O)OCC(=O)N(C)Cc2ccccc2)cc(OC)c1OC 5.49%
CCOC(=O)C(Cc1c(F)cccc1Cl)c1ccnc2nc(N)nn12 (stereo unspecified) 7.53%
CCC(CC)CN1C(Nc2ccccc2)=NC[C@@H]1CC(C)C 7.15%
Cn1c(SCC(=O)NNC(=O)c2ccc(Br)cc2)nnc1-c1cccnc1 6.67%
CC1CN(CC(=O)NN=C(c2ccccc2)c2ccccc2)CC(C)O1 (stereo unspecified) 8.46%
Cc1cccc2sc(NC(=O)CSc3nc4ccccc4o3)nc12 7.18%
CC(Sc1ncnc2ccccc12)C(=O)Nc1ccc2c(c1)OCO2 (stereo unspecified) 5.78%
COc1ccc(OC(C)C(=O)N2CCN(c3ccccn3)CC2)cc1 (stereo unspecified) -1.84%
CC1CCCN(C(=O)COC(=O)CNS(=O)(=O)c2ccc3ccccc3c2)C1 (stereo unspecified) 11.5%
COc1ccc(/C=C/C(=O)OCC(=O)NCCCc2ccccc2)cc1OC 1.47%
COc1cc(/C=C/C(=O)OCC(=O)NCCCc2ccccc2)cc(OC)c1OC 2.15%
O=C(NCCc1c[nH]c2ccccc12)C(=O)NCC(c1ccco1)N1CCN(c2ccc(F)cc2)CC1 (stereo unspecified) 5.54%
C[C@@H]1CN([C@@H](C)CO)C(=O)c2cc(-c3ccccc3F)cnc2O[C@H]1CN(C)Cc1cccc(F)c1 5.55%
COc1cccc2c(C)c(C(=O)O)[nH]c12 7.15%
COc1ccc(OC)c2c(C)cc(C)nc12 4.59%
COc1ccc(N(CC(=O)Nc2ccc(OC)c(OC)c2)S(=O)(=O)c2ccccc2)cc1Cl 12.2%
COc1cc(OC)cc(C(=O)N2CCN(C3CCN(Cc4ccccc4)CC3)CC2)c1 29%
CCc1ccc(CN2CCN(C(=O)c3cccc(OC)c3OC)CC2)cc1 23.3%
COc1ccc(C(=O)N2CCN(C3CCC(c4ccccc4)CC3)CC2)cc1OC (stereo unspecified) 23.6%
CCOC(=O)C1CCN(Cc2ccc(OCc3ccccc3)c(OC)c2)CC1 15.7%
COc1ccccc1C(=O)N1CCN(C2CCN(Cc3ccccc3)CC2)CC1 19.4%
COc1cc(C(=O)N2CCN(CCCc3ccccc3)CC2)cc(OC)c1OC 15.2%
CCOC(=O)C1CCN(Cc2ccc(OC)c(OCc3ccccc3)c2)CC1 27.7%
COc1ccc(C(=O)N2CCN(C(=O)Cc3ccccc3)CC2)cc1OC 3.19%
CCn1c(Cc2cccs2)nnc1SCC(=O)Nc1ccc(OC)c(OC)c1 7.07%
O=C(CCCn1c(=O)oc2ccccc21)N1CCc2ccccc2C1 8.41%
O=C(CSc1nccc(=O)[nH]1)Nc1cccc2ccccc12 8.22%
Cc1cc(C)cc(NS(=O)(=O)c2ccc3[nH]c(=O)ccc3c2)c1 6.34%
CCCCN(C(=O)c1cccc(-c2ccc(OC(C)=O)cc2)c1)c1c(N)n(CCC)c(=O)[nH]c1=O 8.17%
CCc1c(C)c2ccc(O)c(CN(C)C)c2oc1=O 3.54%
CC(C)c1cc(C(F)(F)F)n2nc(C(=O)Nc3ccc(-n4cnnn4)cc3)cc2n1 0.65%
CCc1cc(C(=O)N2CCCC(CNC(=O)c3ccc(-c4ccccc4)cc3)C2)no1 (stereo unspecified) 1.46%
O=C(COC(=O)c1ccc(O)cc1O)Nc1cccc2ccccc12 4.44%
CC12CCC(=O)C=C1C(F)CC1C2C(O)CC2(C)C1CCC2(O)C(=O)CO (stereo unspecified) -2.17%
COc1ccc(Br)cc1C1Nc2cccc3cccc(c23)N1 13.1%
COc1ccc(C2Nc3cccc4cccc(c34)N2)cc1 16%
Oc1ccccc1C1Nc2cccc3cccc(c23)N1 26.2%
COc1cc(C2Nc3cccc4cccc(c34)N2)cc(OC)c1O 12.2%
O=C(Oc1cccc2cccnc12)c1ccco1 12.4%
COCC(=O)N(Cc1cc2cc(C)ccc2[nH]c1=O)c1ccc(C)c(C)c1 16.2%
O=[N+]([O-])c1ccc(Cl)c(S(=O)(=O)/N=C(/c2ccccc2)N2CCOCC2)c1 2.34%
Cc1ccccc1C(=O)N1CCC(C(=O)NCc2ccc(Cl)cc2)CC1 8.11%
CC(OC(=O)CC1CCCCC1)C(=O)Nc1ccc(S(N)(=O)=O)cc1 (stereo unspecified) 1.14%
Cc1cc(C)c(C)c(S(=O)(=O)Nc2ccc(C(N)=O)cc2)c1C 13.9%
Cc1cc(C)c(C)c(S(=O)(=O)Nc2ccc(OCC(=O)O)cc2)c1C -3.75%
Cc1cc(C)c(S(=O)(=O)Nc2ccccc2)c(C)c1 -2.09%
CC(=O)c1ccc(NS(=O)(=O)c2c(C)cc(C)cc2C)cc1 2%
O=C(NC1CC1)c1ccc(CN(c2ccccc2)S(=O)(=O)c2ccccc2)cc1 5.44%
O=C(Nc1cccc(-c2ccc(N3CCOCC3)nn2)c1)c1ccc(Cl)cc1 3.67%
CCc1c(C)nc(SCC(=O)N2CCN(c3ccccc3)CC2)[nH]c1=O 13%
Cc1ccc(N=Cc2cc(Cc3ccccc3Cl)cc([N+](=O)[O-])c2O)c(O)c1 20.2%
O=[N+]([O-])c1cc(Cc2ccccc2)cc(C=Nc2ccc(N3CCOCC3)cc2)c1O 27.8%
O=C(COC(=O)c1cnccn1)NCCc1ccc(Cl)cc1 8.82%
CCOc1ccc(C(=O)NNC(=O)C2CC(=O)N(c3ccc(C)cc3)C2)cc1 (stereo unspecified) 5.17%
Fc1ccc(/C=N/Nc2nccnc2Cl)cc1 15.7%
O=C(O)c1ccc(/C=N/Nc2ncc(Cl)cc2Cl)cc1 2.45%
Clc1cnc(N/N=C/c2ccncc2)c(Cl)c1 3.41%
Oc1ccc(/C=N/Nc2ccnc3cc(Cl)ccc23)c(O)c1 17.9%
Clc1nccnc1N/N=C/c1ccc(Br)cc1 13.4%
Oc1ccccc1/C=N/Nc1nccnc1Cl 5.4%
CCC(NC(=O)c1ccccc1NC(=O)C(C)(C)C)C(=O)N1CCCC1 (stereo unspecified) 7.5%
CCN(C(=O)CSc1nc2cc(S(=O)(=O)N(CC)CC)ccc2n1CC)C1CCS(=O)(=O)C1 (stereo unspecified) 0.8%
COCCN(C(=O)c1cccc(-n2cnnn2)c1)c1c(N)n(CC(C)C)c(=O)[nH]c1=O 5.99%
CCc1cc(C(=O)N2CCN(S(=O)(=O)c3ccc(Cl)cc3)CC2)sc1C 1.55%
O=C(c1cc(S(=O)(=O)N2CCCCC2)ccc1N1CCOCC1)N1CCN(Cc2ccccc2)CC1 7.61%
NC(=S)NNC(=O)[C@@H]1CCCC[C@@H]1C(=O)O 11.2%
C=CCOc1cccc(/C=N/NC(=O)CN2CCCCC2)c1 8.26%
O=C(C[C@H]1C/C=C\C[C@@H](Cc2ccc(F)cc2)C(=O)OC[C@H]2CCCN2C1=O)N[C@@H](CO)Cc1ccccc1 4.35%
CC(NC(=O)c1cccc(C(F)(F)F)c1)C1CCCO1 (stereo unspecified) 6.29%
O=c1cc(-c2ccc(O)cc2)oc2c([C@@H]3O[C@H](CO)[C@@H](O)[C@H](O)[C@H]3O)c(O)c([C@@H]3O[C@H](CO)[C@@H](O)[C@H](O)[C@H]3O)c(O)c12 5.95%
COc1ccc(-c2cc(=O)c3c(O)cc(OC4OC(COC5OC(C)C(O)C(O)C5O)C(O)C(O)C4O)cc3o2)cc1O (stereo unspecified) 4.67%
O=c1c2cc(O)c(O)cc2oc2cc(O)c(C3OC(CO)C(O)C(O)C3O)c(O)c12 (stereo unspecified) 23.9%
O=c1cc(-c2ccc(O)cc2)oc2cc(O)c(C3OC(CO)C(O)C(O)C3O)c(O)c12 (stereo unspecified) 12.2%
O=c1cc(-c2ccc(O)cc2)oc2cc(O)c([C@@H]3O[C@H](CO)[C@@H](O)[C@H](O)[C@H]3O)c(O)c12 4.21%
CC1OC(OCC2OC(Oc3c(-c4ccc(O)cc4)oc4cc(O)cc(O)c4c3=O)C(O)C(O)C2O)C(O)C(O)C1O (stereo unspecified) 7.46%
